In all, about 330,000 compounds went through this assay and about 1,900 (0.58%) were called active. Not shown: some 4% with an inconclusive outcome. Cut-off read from the data, not from the text of the source: inconclusive = inhibition above about 70% without an active follow-up result; inactive = below that. The list is a sample of the results. Measured potencies and affinities stand elsewhere.

The assay can be described thus: M. tuberculosis growth inhibition, HTS (AID 449762).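 Note: bacterial growth assessed after seven days of incubation.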 The note with it: M. tuberculosis H37Rv growth inhibition, 7H9 media; at 25 µM; stronger effect = higher value.
As a reminder, the inhibition is the change of the read-out against control, counted positive when it falls. On to `COc1ccccc1NC(=O)CSc1nnnn1C`, for which the inhibition is -4.82% (inactive).

As for `COc1ccccc1NC(=O)c1ccc(NC(=O)CSc2nncn2C)cc1`, the inhibition was 7.82% (inactive). Turning to `COc1ccccc1NS(=O)(=O)c1ccc2ccccc2c1`, the inhibition is 7.83% (inactive). In the case of `CC1CCc2sc(C(=O)NCc3ccccn3)cc2C1` (stereo unspecified), the inhibition is 4.08% (inactive). For the compound `O=C(Nc1cccc2ccccc12)c1ccc([N+](=O)[O-])cc1`, the inhibition was 5.16% (inactive). `CCOC(=O)C1CCCCN1S(=O)(=O)c1cc2c(cc1C)NC(=O)CO2` (stereo unspecified): the inhibition is -3.9% (inactive). For `CCN(C(=O)Cn1ccc(C(F)(F)F)n1)c1c(N)n(Cc2ccccc2)c(=O)[nH]c1=O`, the inhibition was -10% (inactive).

With `O=C(COc1ccc([N+](=O)[O-])cc1)NNC(=S)NC(=O)c1ccc(Br)cc1`, the inhibition was 10.5% (inactive). The result for `Cc1ccc(S(=O)(=O)N(C)c2ccc(OCC(=O)OCc3c(C)noc3C)cc2)cc1` reads 47.9% (inactive). Turning to `Cc1ccc(S(=O)(=O)N(C)c2ccc(OCC(=O)OCC(=O)N(CC#N)c3ccccc3)cc2)cc1`, the inhibition was 15.9% (inactive). As to `CN1CC=C(c2c[nH]c3ccccc23)CC1`, the inhibition is -13.7% (inactive).

On to `COc1ccc2[nH]cc(C3=CCNCC3)c2c1`, for which the inhibition is 67.9% (inactive). Turning to `CCOc1cc(C2C3=C(CC(C)(C)CC3=O)N(CCCOC)C3=C2C(=O)CC(C)(C)C3)ccc1OC`, the inhibition is 1.22% (inactive). As to `CC(=O)Nc1ccc2c(c1)nc1n2CCOC1`, the inhibition was 8.99% (inactive). With `Cc1ccc(N(CC(=O)Nc2cc(Cl)ccc2Oc2ccccc2)S(C)(=O)=O)cc1C`, the inhibition is 13.8% (inactive). As for `Cc1nn(-c2ccccc2)c(N)c1N=Nc1ccc2ccccc2c1`, the inhibition was 56.7% (inactive). With `Cc1nn(-c2ccccc2)c(N)c1N=Nc1ccccc1`, the inhibition is -2.88% (inactive). For `O=c1c2sccc2nc(SCc2ccc([N+](=O)[O-])cc2)n1Cc1ccccn1`, the inhibition was 4.82% (inactive). With `O=C(CSc1nnnn1-c1ccc2c(c1)OCCO2)N1CCc2ccccc21`, the inhibition is 5.18% (inactive). The same measure for `O=C(CCc1n[nH]c(=O)[nH]c1=O)N1CCOCC1`: -14.1% (inactive).

On to `CCCNC(=O)c1cccc(COc2ccccc2OC)c1`, for which the inhibition was 3.61% (inactive). On to `Cc1nc2ccccn2c(=O)c1CCN1CCC(C(=O)c2ccc(F)cc2)CC1`, for which the inhibition is -4.74% (inactive).

With `Cc1nc2sccn2c(=O)c1S(=O)(=O)N1CCN(c2ccc(F)cc2)CC1`, the inhibition is 8.78% (inactive). `CCCNC(=S)N(Cc1cc2cc(C)ccc2n2nnnc12)CC(C)(C)CN(C)C`: the inhibition is 18.8% (inactive). As for `CNCCNC[C@H](Cc1cccc2ccccc12)NCCc1ccccc1`, the inhibition was -2.82% (inactive). For `CSCC[C@H](NC(=O)OC(C)(C)C)C(=O)NCC1CCC(C(=O)N[C@@H](Cc2ccccc2)C(=O)O)CC1` (stereo partly specified), the inhibition is 2.33% (inactive). In the case of `C=CCOc1ccccc1CNCCNC(=O)c1nonc1N`, the inhibition is -4.17% (inactive). The same measure for `CCCCCOC(=O)Cn1c(SCC(=O)Nc2ccccc2)nc2c1c(=O)[nH]c(=O)n2C`: -7.54% (inactive); for `O=C(c1cc([N+](=O)[O-])ccc1N1CCOCC1)N1CCN(S(=O)(=O)c2ccc(F)cc2)CC1`: -2.15% (inactive). As to `C/C(=N\NC(=O)c1cc2ccccc2cc1O)c1cccs1`, the inhibition was -0.54% (inactive). As to `C/C(=N/NC(=O)c1cc2ccccc2cc1O)c1ccco1`, the inhibition is 66.3% (inactive). As to `N#CCCN(C(=O)COC(=O)c1nc(Cl)ccc1Cl)c1ccccc1`, the inhibition is -6.38% (inactive). For `C=CCn1c(C(C)NC(=O)c2cccs2)n[nH]c1=S` (stereo unspecified), the inhibition is -3.28% (inactive). Turning to `CCC(C)Oc1cc(-c2ccnc(Nc3cccc(Cl)c3)n2)ccn1` (stereo unspecified), the inhibition was 63.7% (inactive). For the compound `OCCCNc1nccc(-c2cc(Nc3cccc(Cl)c3)ncn2)n1`, the inhibition is 5.56% (inactive). For `Cc1ccc(-c2nnn(CC(=O)N(c3cccc(F)c3)C(C(=O)NC3CCCC3)c3ccncc3)n2)o1` (stereo unspecified), the inhibition is 0.25% (inactive). For the compound `COCCCNC(=O)CSc1ccc(Cl)cc1`, the inhibition is -2.16% (inactive). Take `CCN(c1ccccc1)S(=O)(=O)c1ccc(OC)c(N=N/C(C(=O)Nc2ccccc2)=C(/C)O)c1`: the inhibition is 10.8% (inactive). Regarding `O=C(NCC(c1ccco1)N1CCOCC1)c1cccc([N+](=O)[O-])c1` (stereo unspecified), the inhibition is 1.76% (inactive). Take `CC(C)NCC(O)COC1CCC(C(C)(C)C)CC1` (stereo unspecified): the inhibition is -7.84% (inactive). The result for `CC[C@H](C)[C@@H](CN[C@H](CCCCNC)CNC)NCC1CCCC1` reads 4.48% (inactive). With `Cc1ccc(C2C3=C(CC(C)(C)CC3=O)OC3=C2C(=O)CC(C)(C)C3)cc1`, the inhibition was -4.24% (inactive).

With `Cc1onc(-c2ccccc2)c1C(=O)OCC(=O)N1CCC(C)CC1`, the inhibition is -0.29% (inactive). The same measure for `CSc1nnc(C)c(/C=C/NOCc2ccc(Cl)cc2)n1`: -4.59% (inactive); for `CCc1ccc2c(c1)cc(CN(C(=S)Nc1ccc(Cl)cc1)C1CC1)c1nnnn12`: -13.5% (inactive); for `Cn1cnc2cc(NCc3cccs3)ccc21`: 2.02% (inactive).

As for `Cc1ccccc1-n1cnc2cc(NCc3cccs3)ccc21`, the inhibition was 59.7% (inactive).

Consider `CCn1c(SC(C)C(=O)N2CCOCC2)nc2sc(C)c(C)c2c1=O` (stereo unspecified), for which the inhibition was -0.24% (inactive). In the case of `CCC(C)[C@H](NC(=O)C1CC(=O)N(c2ccc3c(c2)OCCO3)C1)C(=O)NC1CCCC1` (stereo partly specified), the inhibition was -2.76% (inactive).

For `CCC(=O)Nc1ccc2c(c1)C(=O)N(C1CCCCC1)C2=O`, the inhibition is 12.2% (inactive). The same measure for `COC(=O)c1ccc2c(c1)C(=O)N(C1CCCCC1)C2=O`: 48.9% (inactive); for `CN(CCC#N)C(=O)COC(=O)c1ccc2c(c1)C(=O)N(C1CCCCC1)C2=O`: 11.1% (inactive); for `O=C(O)COc1ccc(NC(=O)c2ccc3c(c2)C(=O)N(C2CCCCC2)C3=O)cc1`: -5.81% (inactive). The same measure for `Clc1cccc(C2CCN(Cc3nc(CC4CC4)no3)C2)c1` (stereo unspecified): 16.3% (inactive). The result for `COc1ccc(NCc2nnc(SCc3ccc(Cl)cc3)n2-c2ccccc2)cc1` reads -5.4% (inactive); that for `CCOC(=O)CSc1nnc(CNc2cccc(Cl)c2)n1-c1ccccc1`, -7.68% (inactive). Regarding `Cc1ccccc1S(=O)(=O)Cc1ccc(C(=O)NCCCOC(C)C)o1`, the inhibition was 2.68% (inactive).

As for `CN(CC(=O)Nc1ccccc1Cl)C(=O)COC(=O)c1ccc(=O)n(Cc2ccccc2)n1`, the inhibition was 0.91% (inactive). In the case of `CC(=O)N(Cc1nc2sc(C)c(C)c2c(=O)[nH]1)C1CCCC1`, the inhibition was -3.15% (inactive). As for `Cc1sc2nc(CN(C(=O)NC3CCCCC3)C3CCCCC3)[nH]c(=O)c2c1C`, the inhibition was 26.1% (inactive).

Take `O=C(Cc1ccc(F)cc1)N(c1ccccc1)C1C=CS(=O)(=O)C1` (stereo unspecified): the inhibition is -6.47% (inactive). For `CCn1cc(C2C(C(=O)Nc3cc(C)ccn3)=C(C)NC3=C2C(=O)CC(C)(C)C3)c(C)n1` (stereo unspecified), the inhibition is 1.96% (inactive). The same measure for `CCCn1c(=O)c(C(=O)Nc2ncccc2C)c(O)c2ccccc21`: 18.3% (inactive); for `CCCCCCn1c(=O)c(C(=O)Nc2ncccc2O)c(O)c2ccccc21`: 13.4% (inactive).

Take `CCN(N=Nc1cccc([N+](=O)[O-])c1)c1cccc([N+](=O)[O-])c1`: the inhibition was 4.11% (inactive). Take `CC1(C)CC(=O)C(N=Nc2cccc([N+](=O)[O-])c2)=C(O)C1`: the inhibition was 0.73% (inactive). Take `COc1ccc(CCN2C(=O)CSC2c2ccc(F)cc2)cc1` (stereo unspecified): the inhibition is -7.99% (inactive). For the compound `Cc1ccc(S(=O)(=O)N(C)c2ccc(C(=O)Nc3ccccn3)cc2)cc1`, the inhibition is 27.5% (inactive). Consider `COc1ccc(-c2sc3ccc(N4CCOCC4)cc3c2-c2ccc(OC)c(F)c2)cc1`, for which the inhibition was -0.65% (inactive). With `Cc1nc(SCc2nc3ccccc3[nH]2)c2oc3cc(Br)ccc3c2n1`, the inhibition was 0.43% (inactive). The same measure for `N=c1sccn1CC(=O)Nc1ccc(Cl)cc1[N+](=O)[O-]`: -3.88% (inactive); for `Cc1cc(NC(=O)Cn2ccsc2=N)c([N+](=O)[O-])cc1C`: -4.45% (inactive); for `CC(Oc1ccccc1)C(=O)N1CCC2(CC1)Oc1ccc(Cl)cc1C(=O)C21CC(c2ccccc2)=NO1` (stereo unspecified): 23.6% (inactive).

`CC(C)C(=O)N1CCC2(CC1)Oc1ccc(Cl)cc1C(=O)C21CC(c2cccnc2)=NO1` (stereo unspecified): the inhibition is 1.87% (inactive). Turning to `CN1/C(=C\C(=O)c2cccnc2)C(C)(C)c2ccccc21`, the inhibition was 14.2% (inactive).

For `CN1/C(=C\C(=O)c2ccco2)C(C)(C)c2ccccc21`, the inhibition was 1.21% (inactive). As for `CCC(C)[C@H](NC(=O)Nc1ccc(S(N)(=O)=O)cc1)C(=O)OC` (stereo partly specified), the inhibition is 1.32% (inactive).

Turning to `O=C(CCl)Nc1ccc(S(=O)(=O)NC2=NCCCCC2)cc1`, the inhibition is 47.6% (inactive). The result for `Cc1cc(NC(=O)/C=C/c2ccccc2)no1` reads 11.4% (inactive).

With `COC(=O)c1cc(/C=C/c2ccccc2)[nH]n1`, the inhibition was 37.7% (inactive). On to `O=C(c1ccc(C(F)(F)F)cc1)N1CCC(=O)N(C(COCc2ccc(Cl)cc2)Cc2ccccc2)CC1` (stereo unspecified), for which the inhibition is -0.74% (inactive). Turning to `CCSc1nc2ccccc2n1CC(N)=O`, the inhibition was -10.4% (inactive).

On to `CC(C)(C(=O)O)c1ccc([C@H](O)CCCN2CCC(C(O)(c3ccccc3)c3ccccc3)CC2)cc1`, for which the inhibition was 6.89% (inactive). Regarding `CC(C)(C(=O)O)c1ccc(C(O)CCCN2CCC(C(O)(c3ccccc3)c3ccccc3)CC2)cc1` (stereo unspecified), the inhibition is 6.01% (inactive). As to `Cc1ccc2cc(CCNC(=O)c3ccc4c(c3)OCO4)c(=O)[nH]c2c1C`, the inhibition is -3.26% (inactive). The same measure for `Cn1c(=O)n(C)c2cc(NC(=O)CCl)ccc21`: 64.7% (inactive); for `Cn1ccc(NC(=O)CCl)n1`: 57.5% (inactive); for `CSc1ccc(CCNS(=O)(=O)c2c(C)[nH]c(C)c2C(=O)N2CCCCC2)cc1`: -2.39% (inactive). The result for `Cc1ccc(NC(=O)C2CCC(CNC(=O)[C@@H]3Cc4ccccc4CN3)CC2)c(C)c1` (stereo partly specified) reads 7.99% (inactive); that for `Cn1c(O)c(/C=N/N2CCCCC2)c(=O)[nH]c1=O`, -3.56% (inactive). For `C=CCSC1=C(C#N)C(c2ccccc2C)CC(=O)N1` (stereo unspecified), the inhibition is 1.95% (inactive).

These data come from PubChem BioAssay AID449762 (Southern Research Specialized Biocontainment Screening …, 2010).
